Laboratory results from PubChem BioAssay.
Active and inactive are the calls of the source.

Assays:
[1] = A549 cell viability effects, profiling panel, calcein-AM fluorescence, 48 h, basal (AID 1162); settings: higher = more signal; further: test concentration not given here
[2] = adipocyte viability effects, profiling panel, cell-based, 3T3-L1 adipocytes, calcein-AM fluorescence, 48 h, basal (AID 1163); settings: 3T3-L1 adipocytes viability, higher = more signal; further: test concentration not given here
[3] = HepG2 cell viability effects, profiling panel, calcein-AM fluorescence, 48 h, basal (AID 1164); settings: higher = more signal; further: test concentration not given here
[4] = MM1S cell viability effects, profiling panel, calcein-AM fluorescence, 48 h, basal (AID 1165); settings: higher = more signal;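 further: viability of MM1S multiple myeloma cells under basal unstimulated conditions; test concentration not given here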
[5] = basal RPMI8226 viability, no added stimulus, profiling panel, cell-based, calcein-AM fluorescence, 48 h, PK04 Diversity Set (AID 1166); settings: RPMI8226 myeloma viability, higher = more signal;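 further: cells grown under basal conditions without added stimulus; test concentration not given here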
[6] = basal HepG2 mitochondrial membrane potential changes, profiling panel, cell-based, JC-1 fluorescence, 24 h, 100 nL compound (AID 1167); settings: higher = more signal; further: test concentration not given here
[7] = basal 3T3-L1 adipocyte mitochondrial potential changes, profiling panel, cell-based, JC-1 fluorescence, 3T3-L1 adipocytes, 24 h, 100 nL compound (AID 1168); settings: JC-1 mitochondrial fluorescence, higher = more signal, called active from +8 up or from −8 down; further: test concentration not given here
[8] = basal RPMI8226 mitochondrial membrane potential changes, profiling panel, cell-based, JC-1 fluorescence, 24 h, 100 nL compound (AID 1169); settings: RPMI8226 myeloma, JC-1 mitochondrial potential fluorescence, higher = more signal; further: test concentration not given here
[9] = basal MM1S mitochondrial membrane potential changes, profiling panel, cell-based, JC-1 fluorescence, 24 h, 100 nL compound (AID 1170); settings: higher = more signal; further: test concentration not given here
[10] = A549 lung cancer cell viability effects, profiling panel, resazurin fluorescence, 24 h, PK04 Diversity Set (AID 1171); settings: higher = more signal, called active from +8 up or from −8 down; further: test concentration not given here
[11] = HepG2 liver cancer cell viability effects, profiling panel, resazurin fluorescence, 24 h, PK04 Diversity Set (AID 1172); settings: higher = more signal; further: test concentration not given here
[12] = basal S. cerevisiae growth modulation, no modifier, primary screen, OD600, strain BY4716, 24 h, basal condition (AID 1173); settings: OD600, 24 h, higher = more signal, called active from +8 up or from −8 down
[13] = MM1S myeloma cell viability, profiling panel, resazurin fluorescence, basal, 24 h, PK04 Diversity Set (AID 1174); settings: higher = more signal, called active from +8 up or from −8 down;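 further: MM1S multiple myeloma cell line; test concentration not given here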
[14] = biological target: Dihydroorotate dehydrogenase (quinone), mitochondrial (Plasmodium falciparum (isolate 3D7)) (UniProt Q08210); assay: PfDHODH enzyme inhibitors, primary screen, biochemical, C-terminal His tag, absorbance 600 nm (AID 1175); settings: DCIP absorbance 600 nm, higher = more signal, called active from +8 up or from −8 down;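 further: recombinant parasite enzyme with a five histidine tag at its C terminus; test concentration not given here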
Sequence of Dihydroorotate dehydrogenase (quinone), mitochondrial (Plasmodium falciparum (isolate 3D7)) (Q08210 whole entry, looked up): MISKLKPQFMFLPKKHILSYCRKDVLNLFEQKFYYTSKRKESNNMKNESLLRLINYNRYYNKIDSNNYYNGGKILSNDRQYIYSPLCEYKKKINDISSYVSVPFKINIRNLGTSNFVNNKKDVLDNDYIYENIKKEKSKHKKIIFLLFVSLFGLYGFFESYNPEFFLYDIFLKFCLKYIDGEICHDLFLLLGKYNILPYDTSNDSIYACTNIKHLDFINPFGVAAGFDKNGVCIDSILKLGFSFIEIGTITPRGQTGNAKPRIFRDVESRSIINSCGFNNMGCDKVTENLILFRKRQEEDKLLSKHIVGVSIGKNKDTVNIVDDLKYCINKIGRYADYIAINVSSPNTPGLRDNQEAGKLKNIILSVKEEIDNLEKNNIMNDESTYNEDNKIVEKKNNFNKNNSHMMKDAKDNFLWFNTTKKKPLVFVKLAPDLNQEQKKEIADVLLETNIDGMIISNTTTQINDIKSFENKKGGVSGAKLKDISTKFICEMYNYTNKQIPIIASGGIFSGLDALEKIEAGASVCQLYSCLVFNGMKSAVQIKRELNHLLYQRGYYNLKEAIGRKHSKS

[15] = S. cerevisiae RM11-1a growth modifiers, primary screen, strain RM11-1a, OD600, basal, 24 h (AID 1177); settings: OD600, 24 h, higher = more signal, called active from +8 up or from −8 down;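 further: cultures grown under basal conditions with no added stressor; test concentration not given here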
[16] = E. coli acrAB mutant growth effects, primary screen, E. coli filamentation inducers, strain DRC39, OD650, 24 h (AID 1178); settings: higher = more signal, called active from +8 up or from −8 down;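 further: growth measured as culture turbidity by optical density at 650 nm; test concentration not given here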
[17] = E. coli acrAB mutant growth effects, primary screen, E. coli filamentation inducers, strain DRC39, OD650, 48 h (AID 1179);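 further: screen aims at cell division blockers that make cells filament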; settings: E. coli DRC39 delta-acrAB growth, higher = more signal, called active from +8 up or from −8 down
[18] = RPMI8226 myeloma cell viability, profiling panel, resazurin fluorescence, basal, 24 h, PK04 Diversity Set (AID 1180); settings: higher = more signal;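 further: RPMI8826 multiple myeloma cell line at 5000 cells per well; test concentration not given here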
[19] = biological target: E3 ubiquitin-protein ligase XIAP (Homo sapiens) (UniProt P98170); assay: XIAP binders, primary screen, biophysical, small-molecule microarray, fluorescence 635 nm (AID 1181); settings: small-molecule microarray binding, higher = more signal;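 further: score merges 667 nm emission and signal to noise over triplicate slides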
Sequence of E3 ubiquitin-protein ligase XIAP (Homo sapiens) (P98170 whole entry, looked up): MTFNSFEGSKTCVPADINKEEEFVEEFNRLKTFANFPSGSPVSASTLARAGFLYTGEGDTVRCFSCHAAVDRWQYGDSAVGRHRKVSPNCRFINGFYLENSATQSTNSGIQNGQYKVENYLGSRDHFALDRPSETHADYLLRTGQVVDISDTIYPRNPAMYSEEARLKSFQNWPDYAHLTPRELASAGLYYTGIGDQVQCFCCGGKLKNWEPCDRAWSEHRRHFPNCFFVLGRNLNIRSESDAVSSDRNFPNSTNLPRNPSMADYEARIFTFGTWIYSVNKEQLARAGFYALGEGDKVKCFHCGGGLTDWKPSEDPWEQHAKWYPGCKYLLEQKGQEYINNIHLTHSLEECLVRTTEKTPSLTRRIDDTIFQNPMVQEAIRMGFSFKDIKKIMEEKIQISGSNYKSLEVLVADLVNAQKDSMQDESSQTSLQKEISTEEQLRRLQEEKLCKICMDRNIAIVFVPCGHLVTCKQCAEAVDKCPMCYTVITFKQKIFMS

Compound	z-score [1]	z-score [2]	z-score [3]	z-score [4]	z-score [5]	z-score [6]	z-score [7]	z-score [8]	z-score [9]	z-score [10]	z-score [11]	z-score [12]	z-score [13]	composite z-score [14]	z-score [15]	z-score [16]	z-score [17]	z-score [18]	composite z-score [19]
O=C(CS)NCCCCCNC(=O)[C@H]1C[C@H]2C(=O)N3CCC[C@H]3C(=O)N2[C@H]1c1ccc(O)cc1	0.931	-0.172	-0.0292	0.965	-0.0858	1.89	0.797 (inactive)	0.34	-0.235	0.641 (inactive)	0.743	-1.04 (inactive)	0.613 (inactive)	-0.581 (inactive)	-0.881 (inactive)	1.2 (inactive)	1.34 (inactive)	1.09	-0.02
COCCOC(=O)N1C(=O)[C@@]2(c3cc(C#CCC(C(=O)OC)C(=O)OC)ccc31)[C@H](C(=O)N1CCN(c3ncccn3)CC1)[C@H]1C(=O)O[C@H](c3ccccc3)[C@H](c3ccccc3)N1[C@@H]2c1ccc(O)cc1	1.65	-0.287	2.17	0.613	-0.188	0.88	2.64 (inactive)	-0.203	-0.0423	0.0359 (inactive)	0.203	-0.746 (inactive)	0.805 (inactive)	-1.06 (inactive)	0.164 (inactive)	0.535 (inactive)	1.31 (inactive)	0.821	-0.0749
CO[C@H]1COC(=O)CC=C[C@H](C)[C@@H](OC)COC(=O)CC=C[C@@H]1C	1.09	0.569	1.06	0.244	0.859	1.36	0.425 (inactive)	-0.36	0.758	0.99 (inactive)	1.4	-1.65 (inactive)	1.18 (inactive)	0.522 (inactive)	-1.38 (inactive)	1.2 (inactive)	1.21 (inactive)	0.749	-0.199
NC(=O)NCC#Cc1ccc2c(c1)[C@]1(C(=O)N2)[C@H](C(=O)N2CCCCCCC2)[C@H]2C(=O)O[C@H](c3ccccc3)[C@H](c3ccccc3)N2[C@@H]1c1ccccc1OCCO	-0.21	1.36	-0.0395	-2.48	-0.583	-1.25	1.03 (inactive)	-0.56	-0.693	1.28 (inactive)	0.237	-0.643 (inactive)	1.4 (inactive)	-0.121 (inactive)	0.827 (inactive)	0.218 (inactive)	0.125 (inactive)	1.13	0.306
C[C@H]1NC(=O)[C@@H](C)NC(=O)[C@@]23C(=O)N[C@@H](Cc4ccccc4)C2[C@H](C)[C@@]2(C)O[C@H]2C3/C=C/C/C=C\CNC1=O (stereo not given in full)	0.0575	0.43	0.205	-0.0933	-0.0009	1.24	0.408 (inactive)	-0.266	1.66	0.381 (inactive)	0.0975	-0.811 (inactive)	1.02 (inactive)	0.254 (inactive)	0.776 (inactive)	2.33 (inactive)	1.58 (inactive)	1.02	-0.198
